Assay results: the supplement of paper PMC6522484
± gives the standard deviation of the averaged measurements.

Tests used:
DLD1 [1] = assay: cell viability (CellTiter-Glo) relative to plate median (fraction of plate median); higher = more viable cells; conditions: 5 µM; treatment time 24 h; reporter: 7TFP
Outline: (§1)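 Two independent replicates were averaged for each reported value. Library compounds were applied at a final 5 µM for 24 h to colorectal cancer cell lines stably expressing lentiviral TCF/Wnt firefly luciferase reporters. Firefly luciferase or CellTiterGlo luminescence from each well was normalised to the plate median.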

HCT116 = assay: as above; conditions: 5 µM; treatment time 24 h; reporter: TCF4/Wnt
Outline: as §1

SW480 [2] = assay: as above; conditions: 5 µM; treatment time 24 h; reporter: 7TFP
Outline: as §1

DLD1 [3] = assay: TCF/Wnt firefly luciferase reporter signal relative to plate median (fraction of plate median); higher = higher Wnt reporter signal; conditions: 5 µM; treatment time 24 h; reporter: 7TFP
Outline: as §1

SW480 [4] = assay: as above; conditions: 5 µM; treatment time 24 h; reporter: 7TFP
Outline: as §1

| SMILES | cell viability (DLD1 [1]) | cell viability (HCT116) | cell viability (SW480 [2]) | TCF/Wnt firefly luciferase reporter signal (DLD1 [3]) | TCF/Wnt firefly luciferase reporter signal (SW480 [4]) |
| --- | --- | --- | --- | --- | --- |
| COc1cc(C/C=C/c2ccccc2)c(OC)cc1O | 1.02 ± 0.055 | 1.06 ± 0.093 | 1.03 ± 0.042 | 1.05 ± 0.22 | 1.04 ± 0.035 |
| O=c1cc(CO)occ1O | 1.02 ± 0.057 | 1.13 ± 0.099 | 0.932 ± 0.011 | 0.952 ± 0.069 | 1.04 ± 0.083 |
| NC(=O)c1cnccn1 | 0.988 ± 0.045 | 0.9595 ± 0.0035 | 1.02 ± 0.05 | 1.02 ± 0.13 | 0.942 ± 0.083 |
| Oc1c(I)cc(Cl)c2cccnc12 | 1.06 ± 0.21 | 0.949 ± 0.12 | 1.13 ± 0.042 | 1.2 ± 0.27 | 1.14 ± 0.11 |
| CC1(C)O[C@@H]2C[C@H]3[C@@H]4C[C@H](F)C5=CC(=O)C=C[C@]5(C)[C@H]4[C@@H](O)C[C@]3(C)[C@]2(C(=O)CO)O1 | 0.996 ± 0.0057 | 1.03 ± 0.055 | 0.978 ± 0.0042 | 0.928 ± 0.0085 | 1.03 ± 0.067 |
| Nc1ccc(S(=O)(=O)Nc2ccnn2-c2ccccc2)cc1 | 1.03 ± 0.058 | 1 ± 0.052 | 0.939 ± 0.013 | 1 ± 0.011 | 1.06 ± 0.057 |
| O=C(O)c1cc2ccccc2[nH]1 | 0.968 ± 0.011 | 0.994 ± 0.08 | 1.04 ± 0.028 | 1.12 | 1.08 ± 0.021 |
| COc1c2occc2cc2ccc(=O)oc12 | 1.04 ± 0.05 | 1.02 ± 0.089 | 1.05 ± 0.014 | 1.09 ± 0.21 | 1.1 ± 0.057 |
| CCN(CC)CCNC(=O)c1cc(Cl)c(N)cc1OC | 1 ± 0.037 | 1.04 ± 0.066 | 0.993 ± 0.025 | 1.14 ± 0.05 | 1 ± 0.069 |
| CN1C(=O)CC[C@H]1c1cccnc1 | 1.03 ± 0.035 | 1.1 ± 0.078 | 1.07 ± 0.014 | 1.06 ± 0.057 | 0.94 ± 0.073 |
| COC(=O)Nc1nc2cc(C(=O)c3ccccc3)ccc2[nH]1 | 0.884 ± 0.069 | 0.801 ± 0.1 | 1 ± 0.028 | 0.896 ± 0.027 | 0.94 ± 0.023 |
| O=C(O)c1ccc(S(=O)(=O)N(Cl)Cl)cc1 | 0.936 ± 0.027 | 1 ± 0.028 | 0.8755 ± 0.0078 | 0.937 ± 0.052 | 0.876 ± 0.03 |
| Nc1nc2[nH]cnc2c(=S)[nH]1 | 0.706 ± 0.016 | 0.761 ± 0.037 | 0.828 ± 0.11 | 0.752 ± 0.033 | 0.799 ± 0.025 |
| Cc1cc(-n2c(=O)[nH]c(=O)n(C)c2=O)ccc1Oc1ccc(SC(F)(F)F)cc1 | 0.946 ± 0.052 | 1 ± 0.023 | 0.952 ± 0.016 | 0.926 ± 0.013 | 1.04 ± 0.06 |
| CN(C)C(=N)NC(=N)N | 0.966 ± 0.076 | 1.003 ± 0.0099 | 1.01 ± 0.025 | 1.03 ± 0.13 | 1 ± 0.054 |
| C[C@@H]1O[C@H]2O[C@@H]3[C@@H](C)OC(c4ccc5c(c4O)C(=O)c4ccc(C[C@@](C)(O)CC(=O)O)c(O)c4C5=O)C[C@H]3O[C@H]2CC1=O (stereo not given in full) [Fridamycin D] | 1.14 ± 0.099 | 0.942 ± 0.12 | 1.02 ± 0.021 | 1.14 ± 0.057 | 1.08 ± 0.021 |
| CC(=O)O[C@H]1CC[C@]2(C)[C@H]3CC=C4[C@@H]5CC(C)(C)CC[C@]5(C)CC[C@@]4(C)[C@]3(C)CC[C@H]2C1(C)C [beta-AMYRIN ACETATE] | 0.982 ± 0.054 | 0.965 ± 0.025 | 1.03 ± 0.021 | 1.145 ± 0.0071 | 1.07 ± 0.014 |

| SMILES | cell viability (DLD1 [1]) | cell viability (HCT116) | cell viability (SW480 [2]) | TCF/Wnt firefly luciferase reporter signal (DLD1 [3]) | TCF/Wnt firefly luciferase reporter signal (SW480 [4]) |
| --- | --- | --- | --- | --- | --- |
| CC(=O)OC[C@H]1O[C@@H](Oc2cc(OC(C)=O)c3c(=O)cc(-c4ccc(OC(C)=O)cc4)oc3c2)[C@H](OC(C)=O)[C@@H](OC(C)=O)[C@@H]1OC(C)=O | 1.02 ± 0.021 | 1.11 | 0.992 ± 0.054 | 1.07 ± 0.13 | 0.938 ± 0.036 |
| CCn1cc(C(=O)O)c(=O)c2ccc(C)nc21 | 0.975 ± 0.16 | 0.9905 ± 0.0078 | 0.975 ± 0.016 | 1.07 ± 0.12 | 1.02 ± 0.028 |
| CC(=O)O[C@H]1C[C@@H]2CC[C@@H]3[C@H](CC[C@@]4(C)[C@H]3C[C@H]([N+]3(C)CCCCC3)[C@@H]4OC(C)=O)[C@@]2(C)C[C@@H]1N1CCCCC1 | 0.976 ± 0.077 | 1.03 | 1.004 ± 0.0092 | 1.03 ± 0.1 | 1.1 ± 0.014 |
| Cc1cc(C(C)(C)C)c(O)c(C(C)(C)C)c1 | 0.926 ± 0.054 | 0.925 ± 0.057 | 1.004 ± 0.0092 | 1.04 ± 0.09 | 0.969 ± 0.011 |
| COc1cc([C@@H]2c3cc4c(cc3[C@@H](O[C@@H]3O[C@@H]5CO[C@@H](c6cccs6)O[C@H]5[C@H](O)[C@H]3O)[C@H]3COC(=O)[C@H]23)OCO4)cc(OC)c1O | 0.946 ± 0.047 | 0.747 ± 0.0014 | 0.952 ± 0.14 | 0.738 ± 0.032 | 0.868 |
| CCC(=O)OCC(=O)[C@@]1(OC(=O)CC)[C@@H](C)C[C@H]2[C@@H]3CCC4=CC(=O)C=C[C@]4(C)[C@@]3(F)[C@@H](O)C[C@@]21C | 1.015 ± 0.0071 | 1.03 ± 0.073 | 0.963 ± 0.018 | 0.876 ± 0.12 | 0.941 ± 0.014 |
| CC/C(=C(/CC)c1ccc(O)cc1)c1ccc(O)cc1 | 0.959 ± 0.072 | 0.845 ± 0.021 | 0.982 ± 0.11 | 1.06 ± 0.18 | 1.13 ± 0.028 |
| Cc1c(NC(C)C)c(=O)n(-c2ccccc2)n1C | 1.01 ± 0.014 | 1.05 ± 0.15 | 1.03 ± 0.045 | 0.95 ± 0.21 | 0.942 ± 0.0014 |
| CC(=O)Oc1ccc(O)cc1 | 1.03 ± 0.021 | 1.08 ± 0.035 | 1.04 ± 0.014 | 1.07 ± 0.042 | 1.035 ± 0.0071 |
| CC(=O)OCC(=O)[C@@]12OC3(CCCC3)O[C@@H]1C[C@H]1[C@@H]3CCC4=CC(=O)C=C[C@]4(C)[C@@]3(F)[C@@H](O)C[C@@]12C | 0.985 ± 0.021 | 0.896 ± 0.16 | 0.965 ± 0.023 | 0.82 ± 0.093 | 0.771 ± 0.28 |
| CCCCNC(=O)NS(=O)(=O)c1ccc(C)cc1 | 0.85 ± 0.14 | 0.982 ± 0.054 | 0.987 ± 0.033 | 0.931 ± 0.097 | 1.005 ± 0.0071 |
| O=C(/C=C/C=C/c1ccc2c(c1)OCO2)N1CCCCC1 | 1 ± 0.038 | 1.05 ± 0.12 | 1.03 | 1.16 ± 0.18 | 1.08 ± 0.19 |
| COc1cc2c(cc1OC)Cc1cc(OC)c(OC)cc1Cc1cc(OC)c(OC)cc1C2 | 1.02 ± 0.055 | 0.97 ± 0.16 | 1.02 ± 0.033 | 1.1 ± 0.15 | 0.865 ± 0.045 |
| CC(C)[N+]1(C)[C@@H]2CC[C@H]1C[C@@H](OC(=O)C(CO)c1ccccc1)C2 (stereo not given in full) | 1.02 ± 0.13 | 0.989 ± 0.16 | 0.953 ± 0.065 | 1 ± 0.013 | 0.935 ± 0.076 |
| Oc1c(Cl)cc(Cl)c(Cl)c1Cc1c(O)c(Cl)cc(Cl)c1Cl | 0.934 ± 0.021 | 1.03 ± 0.1 | 1.02 ± 0.028 | 1.34 ± 0.18 | 1.15 ± 0.021 |
| C[C@]12CC[C@@H]3c4ccc(OS(=O)(=O)O)cc4CC[C@H]3[C@@H]1CCC2=O | 1.03 ± 0.035 | 1.12 ± 0.014 | 1 ± 0.014 | 1.24 ± 0.21 | 1.23 ± 0.028 |
